Results: the supplement of paper PMC10646978
± gives the standard deviation.

Tests used:
Details in all cases: modulator concentration 10 µM
[1] = tested on: RAW-Dual (murine macrophage reporter line); experiment: NF-kB reporter (SEAP) activity fold change vs agonist alone; higher = enhanced NF-kB activity
Procedure, shortened: (§1)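 Overnight stimulation with a PRR agonist followed pre-incubation for 1 hour at 37 °C with compound at 10 μM final. This was done in RAW-Dual murine macrophage reporter cells seeded at 50 000 per well in 384-well plates. NF-κB (SEAP, QUANTI-Blue absorbance at 620 nm) and IRF (Lucia luciferase, QUANTI-Luc luminescence) were read from the supernatant. Each reporter's fold change relative to the mean agonist-only control on the same plate was averaged over replicate plates.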

[2] = tested on: RAW-Dual (murine macrophage reporter line); experiment: IRF reporter (Lucia luciferase) activity fold change vs agonist alone; higher = enhanced IRF activity
Procedure, shortened: as §1

[3] = tested on: RAW-Dual (murine macrophage reporter line); experiment: viability score (confluency relative to resting cells, overnight) (fraction); higher = more viable, active = viable (0.7 or more)
Procedure, shortened: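 RAW-Dual macrophages in 384-well plates were exposed overnight to compound at 10 μM final. Confluency was imaged with IncuCyte, and two confluency masks were generated with IncuCyte software over all imaged wells. The viability score is confluency expressed relative to resting cells. Compounds were called viable if both masks exceeded 70% of resting cells.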

[4] = agonist: CpG ODN 1826 0.5 ug/mL

Compound	NF-kB reporter [1, 4]	NF-kB reporter ([1]; agonist: LPS 0.1 ug/mL)	NF-kB reporter ([1]; agonist: MPLA […])	IRF reporter ([2]; agonist: 3'3'-cGAMP 10 ug/mL)	IRF reporter ([2]; agonist: LPS 0.1 ug/mL)	IRF reporter ([2]; agonist: MPLA […])	viability score [3]
CCN1CC(CCN2CCOCC2)C(c2ccccc2)(c2ccccc2)C1=O (centres undefined)	1.18 ± 0.32	1.04 ± 0.072	1.05 ± 0.067	0.874 ± 0.03	1.28 ± 0.14	1.29 ± 0.24	1.01 (active)
C=CCNC1=C2C[C@@H](C)C[C@H](OC)[C@H](O)[C@@H](C)/C=C(\C)[C@H](OC(N)=O)[C@@H](OC)/C=C\C=C(/C)C(=O)NC(=CC1=O)C2=O	0.174 ± 0.0095	0.215 ± 0.021	0.413 ± 0.042	1.63 ± 0.15	3.81 ± 0.34	3.4 ± 0.71	0.493 (inactive)
O=c1sn(-c2cccc3ccccc23)c(=O)n1Cc1ccccc1	0.647 ± 0.1	0.501 ± 0.15	0.653 ± 0.044	0.473 ± 0.016	0.441 ± 0.14	0.81 ± 0.12	0.181 (inactive)
CCCCC(=O)N(Cc1ccc(-c2ccccc2-c2nnn[nH]2)cc1)[C@H](C(=O)O)C(C)C [Prestw-1735]	1.14 ± 0.14	0.992 ± 0.075	1.05 ± 0.029	0.687 ± 0.03	0.705 ± 0.04	0.645 ± 0.071	0.998 (active)
O=C(CCCn1nc(-c2ccc(F)cc2)ccc1=O)Nc1ccc(C(F)(F)F)cc1	0.89 ± 0.097	0.97 ± 0.055	1.05 ± 0.038	0.346 ± 0.038	1.01 ± 0.041	0.748 ± 0.15	0.99 (active)
CCOc1ccc2nc(SC(c3ccccc3)c3ccccc3)sc2c1	1.01 ± 0.17	0.967 ± 0.099	0.974 ± 0.14	1.01 ± 0.036	1.2 ± 0.18	1.04 ± 0.31	0.661 (inactive)
O=S(=O)(C=Cc1ccccc1)NCc1ccccc1	0.933 ± 0.15	1.03 ± 0.083	0.953 ± 0.085	1.03 ± 0.028	1.28 ± 0.13	1.61 ± 0.37	0.97 (active)
O=[N+]([O-])c1ccccc1S(=O)(=O)N1CCCC1	0.974 ± 0.11	1.06 ± 0.065	0.907 ± 0.055	0.921 ± 0.042	1.34 ± 0.087	1.23 ± 0.25	1.01 (active)
O=[N+]([O-])c1cc(C(F)(F)F)ccc1N1CCN(CC=Cc2ccccc2)CC1	0.915 ± 0.078	1.07 ± 0.099	0.985 ± 0.071	0.976 ± 0.036	1.47 ± 0.24	1.14 ± 0.12	1.01 (active)
COc1ccc(N2CCN(C(=O)Cc3csc(NC(=O)Nc4ccccc4OC)n3)CC2)cc1	0.911 ± 0.069	1.03 ± 0.1	0.884 ± 0.036	0.784 ± 0.043	0.922 ± 0.073	0.48 ± 0.042	0.983 (active)
Cc1cc(OC2CN(C(=O)Cc3noc4ccccc34)C2)cc(=O)n1C1CC1	1.18 ± 0.072	1.08 ± 0.088	0.996 ± 0.043	0.919 ± 0.072	1 ± 0.061	0.957 ± 0.14	0.999 (active)
CCC(=O)Nc1ccc(N2CCOCC2)c(Cl)c1	1.11 ± 0.12	0.945 ± 0.087	1.03 ± 0.052	0.838 ± 0.095	0.982 ± 0.054	1.01 ± 0.11	0.996 (active)
Cc1ccc(Nc2ccc(NC(=O)C(C)C)cc2)nn1	0.988 ± 0.042	0.993 ± 0.082	1.11 ± 0.07	1.05 ± 0.048	1.2 ± 0.26	1.29 ± 0.44	0.981 (active)
O=C(C=Cc1cccc([N+](=O)[O-])c1)NCCc1ccccc1	1.01 ± 0.17	1 ± 0.12	0.948 ± 0.12	0.963 ± 0.048	1.27 ± 0.24	1.32 ± 0.24	0.99 (active)
CCN(CC)c1ccc(C=NNC(=O)c2ccccc2I)c(O)c1	1.35 ± 0.13	0.997 ± 0.069	1.26 ± 0.076	0.436 ± 0.036	1.08 ± 0.11	1.09 ± 0.13	0.926 (active)
O=C1C(Cl)=C(N2CCCCC2)C(=O)N1c1ccc(Cl)c(Cl)c1	0.687 ± 0.14	1.07 ± 0.084	1 ± 0.15	0.911 ± 0.047	1.09 ± 0.11	1.22 ± 0.27	1 (active)
COc1ccccc1C(=O)Nc1cnc(N2CCN(c3ccccn3)CC2)nc1	0.887 ± 0.038	1.02 ± 0.12	1.2 ± 0.066	0.913 ± 0.086	0.991 ± 0.21	1.12 ± 0.43	0.877 (active)
CCn1c(C=Nn2cnnc2)nc2ccccc21	0.929 ± 0.11	1.08 ± 0.072	0.943 ± 0.036	0.972 ± 0.23	0.903 ± 0.048	0.911 ± 0.068	0.995 (active)
C(#Cc1ccc(C=Nc2nccs2)cc1)c1ccccc1	0.714 ± 0.18	0.935 ± 0.17	0.892 ± 0.1	0.176 ± 0.029	1.09 ± 0.16	1.15 ± 0.17	0.997 (active)
O=Cc1ccc(OC(=O)c2cccc(C(=O)Oc3ccc(C=O)cc3)c2)cc1	0.813 ± 0.064	0.851 ± 0.052	1.02 ± 0.092	0.975 ± 0.064	1.52 ± 0.088	1.69 ± 0.14	0.989 (active)
O=C(N/N=C/c1ccc([N+](=O)[O-])o1)c1ccc(O)cc1	1.54 ± 0.21	2.63 ± 0.4	2.97 ± 0.26	1.01 ± 0.051	1.88 ± 0.34	1.43 ± 0.12	0.968 (active)
CC(=NNC(=O)CNc1ccccc1C)c1ccc(Br)cc1	1.09 ± 0.093	1.01 ± 0.14	1.03 ± 0.098	0.998 ± 0.032	1.23 ± 0.13	1.38 ± 0.19	0.982 (active)
CC(C)(C)c1ccc(C2=NC(=Cc3cccc4ccccc34)C(=O)O2)cc1	0.986 ± 0.078	1.05 ± 0.082	0.97 ± 0.034	0.857 ± 0.11	1.1 ± 0.11	1 ± 0.19	1 (active)
CC(C)(C)c1cc(C(=O)NN=Cc2ccc([N+](=O)[O-])cc2)[nH]n1	0.924 ± 0.12	0.953 ± 0.083	0.893 ± 0.09	0.858 ± 0.061	1.2 ± 0.11	1.02 ± 0.072	1.01 (active)
C=CCNC(=O)COc1ccccc1C	0.782 ± 0.073	0.887 ± 0.042	0.985 ± 0.086	1.05 ± 0.048	1.36 ± 0.082	1.48 ± 0.16	1 (active)
CN1C(CC(=O)c2ccccc2)CCCC1CC(O)c1ccccc1.Cl (centres undefined)	0.601 ± 0.16	1.01 ± 0.097	0.964 ± 0.083	0.815 ± 0.041	0.996 ± 0.21	1.03 ± 0.15	0.988 (active)
C=C1CCC2C(C)(CO)C(O)CCC2(C)C1CC=C1C(=O)OCC1O (centres undefined)	0.462 ± 0.11	0.496 ± 0.025	0.755 ± 0.11	0.188 ± 0.0064	2.13 ± 0.35	1.51 ± 0.18	0.839 (active)
